SMILES strings stand for the structures. ± gives the standard deviation of the averaged measurements.

This note sets out measurements from the supplement of paper PMC4962491.

For this test, the system named is FaDu. As to the kind of experiment: mitochondrial oxygen consumption rate normalised to cell number, Z score vs plate DMSO wells; higher = higher oxygen consumption (negative = OCR reduction). The note with it: treatment time 24 h, assay medium: 5 mM glucose, 5 mM pyruvate, 4 mM glutamine. The protocol:
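Secondary screen: FaDu cells were incubated 24 h with the top 130 primary hits at 0.08, 0.4, 2 or 10 uM. Mitochondrial-specific OCR (basal minus antimycin A) was measured on a Seahorse XF96 in medium with 5 mM glucose, 5 mM pyruvate and 4 mM glutamine and normalised to Hoechst cell number. OCR score = (OCR - mean of plate DMSO wells) / SD of plate DMSO wells. Three repeats.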
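Also: compound exposure in DMEM (4 mM L-glutamine, 5 mM glucose), antimycin A injected at 2 µM after the basal reading and its residual OCR subtracted from basal.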

In the case of `Cc1cc(C2CCCCC2)n(O)c(=O)c1`, the “mitochondrial oxygen consumption rate normalised” value was -0.736 ± 1.4 (0.08 µM), 1.35 ± 1 (0.4 µM), -3.51 ± 0.86 (2 µM) and -3.81 ± 1.9 (10 µM).
For `CN(C)CCCN1c2ccccc2CCc2ccccc21`, the “mitochondrial oxygen consumption rate normalised” value is, setting by setting: (0.08 µM) -0.638 ± 1.5; (0.4 µM) -0.388 ± 0.95; (2 µM) -0.981 ± 1.9; (10 µM) -0.576 ± 1.4.
Take `N[C@@H](Cc1ccc(O)c(O)c1)C(=O)O`: the “mitochondrial oxygen consumption rate normalised” value worked out at 0.0621 ± 1.8 (0.08 µM), 0.345 ± 0.69 (0.4 µM), 1.31 ± 0.9 (2 µM) and 0.522 ± 2 (10 µM).
On the same counts, the results for `N=C(N)NC(=N)NCCc1ccccc1` are 0.684 ± 1.6, 0.605 ± 0.9, -0.479 ± 0.84 and -5.11 ± 1.6.
Taken in the same sequence, the figures for `C=CC1=C(C)c2cc3[nH]c(cc4nc(cc5[nH]c(cc1n2)c(C)c5CCC(=O)O)C(CCC(=O)O)=C4C)c(C)c3C=C` were 0.0776 ± 2.3, 1.29 ± 2, 0.447 ± 0.95 and -1.43 ± 1.3.
Taken in the same sequence, the figures for `CCCCCCCCNC(C)C(O)c1ccc(SC(C)C)cc1` (stereo unspecified) were 0.0353 ± 1.1, -0.376 ± 0.59, 0.293 ± 1.8 and -7.88 ± 0.64.
Regarding `CCCCCCCCCCCCCCCC[N+](C)(C)CCN(Cc1ccc(OC)cc1)c1ncccn1`, the “mitochondrial oxygen consumption rate normalised” value (0.08 µM) turned out to be 0.201 ± 1.1, the “mitochondrial oxygen consumption rate normalised” value (0.4 µM) was determined as 1.55 ± 0.82, the “mitochondrial oxygen consumption rate normalised” value (2 µM) stood at 0.248 ± 1.4 and the “mitochondrial oxygen consumption rate normalised” value (10 µM) was -5.99 ± 0.8.
Taken in the same sequence, the figures for `CO[C@H](C(=O)[C@@H](O)[C@@H](C)O)[C@@H]1Cc2cc3cc(O[C@H]4C[C@@H](O[C@@H]5C[C@@H](O)[C@H](O)[C@@H](C)O5)[C@H](O)[C@@H](C)O4)c(C)c(O)c3c(O)c2C(=O)[C@H]1O[C@H]1C[C@@H](O[C@@H]2C[C@@H](O)[C@@H](O[C@@H]3C[C@](C)(O)[C@H](O)[C@@H](C)O3)[C@@H](C)O2)[C@H](O)[C@@H](C)O1` were -4.64 ± 1.4, -7.12 ± 0.33, -7.79 ± 0.54 and -8.14 ± 0.52.
Taken in the same sequence, the figures for `C[C@@H]1O[C@@H](OC[C@H]2O[C@@H](Oc3c(-c4ccc(O)c(O)c4)oc4cc(O)cc(O)c4c3=O)[C@H](O)[C@@H](O)[C@@H]2O)[C@H](O)[C@H](O)[C@H]1O` were 0.0147 ± 1.7, 1.67 ± 0.68, -0.481 ± 2.6 and 1.74 ± 2.4.
On the same counts, the results for `CCCCC(CC)CN1CN(CC(CC)CCCC)CC(C)(N)C1` (stereo unspecified) are 1.53 ± 1.5, 0.568 ± 0.56, 0.773 ± 1.7 and -5.24 ± 1.7.
Take `CC(C)OC(=O)C(C)(C)Oc1ccc(C(=O)c2ccc(Cl)cc2)cc1`: the “mitochondrial oxygen consumption rate normalised” value by setting is: (0.08 µM) -0.014 ± 0.66; (0.4 µM) 1.08 ± 0.7; (2 µM) 0.455 ± 1.1; (10 µM) -2.82 ± 2.6.
Turning to `Nc1ncn([C@@H]2O[C@H](CO)[C@@H](O)[C@H]2O)c(=O)n1`, the “mitochondrial oxygen consumption rate normalised” value by setting is: (0.08 µM) -0.369 ± 1.5; (0.4 µM) 1.15 ± 0.3; (2 µM) -1.48 ± 1.4; (10 µM) -2.3 ± 1.5.
On the same counts, the results for `CC[n+]1c(-c2ccccc2)c2cc(N)ccc2c2ccc(N)cc21` are -0.559 ± 1.1, -1.04 ± 0.79, -3.43 ± 2.4 and -6.28 ± 1.8.
Taken in the same sequence, the figures for `O=C(Nc1ccc([N+](=O)[O-])cc1Cl)c1cc(Cl)ccc1O` were -1.26 ± 1.4, -0.286 ± 0.41, 0.259 ± 0.76 and -12.5 ± 0.17.
